SMILES strings stand for the structures. The source made the active and inactive calls. How the calls were made is not given here.

In the assay the target is Pantothenate synthetase (Mycobacterium tuberculosis (strain ATCC 25618 / H37Rv)) (UniProt P9WIL5). Description: Recombinant Mtb pantothenate synthetase (PanC) inhibitors, coupled enzyme, confirmatory (AID 375).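 Further: 0% = full reaction with vehicle and 100% = no enzyme background.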 As to conditions: coupled enzyme assay; at 10 µM, active compounds read high.
Chain of Pantothenate synthetase (Mycobacterium tuberculosis (strain ATCC 25618 / H37Rv)) (P9WIL5 whole entry, looked up): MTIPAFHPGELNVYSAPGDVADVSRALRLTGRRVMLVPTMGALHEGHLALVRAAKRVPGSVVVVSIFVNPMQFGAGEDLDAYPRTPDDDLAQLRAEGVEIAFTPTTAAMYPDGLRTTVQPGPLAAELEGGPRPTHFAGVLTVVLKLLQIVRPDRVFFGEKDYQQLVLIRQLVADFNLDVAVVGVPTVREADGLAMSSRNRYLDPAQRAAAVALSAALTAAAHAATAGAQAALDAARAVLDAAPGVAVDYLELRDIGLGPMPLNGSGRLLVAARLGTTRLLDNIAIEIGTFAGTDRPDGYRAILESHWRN
Consider `CC(=O)Oc1cccc2c1C(=O)c1c(OC(C)=O)cc(C(=O)O)cc1C2=O`, for which the inhibition is 2% (inactive). As for `COc1cc(N2C(=O)CSC23C(=O)Nc2ccccc23)cc(OC)c1OC` (stereo not given), the inhibition was 0% (inactive). The value for `CC1=C(C(=O)OCc2ccccc2)C(c2ccco2)n2ncnc2N1` (stereo not given) was 0% (inactive); that for `Cc1ccc(-c2noc(CCC(=O)NCCc3ccccc3Cl)n2)cc1` was 1% (inactive).

In the case of `COc1cccc(CN2CCN(C(=O)c3ccco3)CC2)c1OC`, the inhibition is 3% (inactive). The value for `O=C(CSc1nnc(-c2ccco2)n1CC1CCCO1)N1CCCCC1` (stereo not given) was 0% (inactive); that for `O=C1CCC(=O)N1OCCCOc1ccc(Br)cc1Cl` was 0% (inactive); that for `Cc1ccc(Cn2c(SCC(C)C)nc3c2c(=O)n(C)c(=O)n3C)cc1` was 3% (inactive).

`C=CCNC(=O)CSc1nc2sc(C)c(C)c2c(=O)[nH]1`: the inhibition was 0% (inactive). The figure for `COc1ccc(CCNC(=O)C2=COCCO2)cc1` is 0% (inactive).

Consider `CCN(CC)C(=O)CSc1nnc([C@@H](N)Cc2ccccc2)o1`, for which the inhibition is 0% (inactive).

For the molecule `CN(Cc1cnn(C)c1)C(=O)c1cc2ccccc2oc1=O`, the inhibition is 3% (inactive). As for `Cc1cc(NC(=O)C23CCC(C)(C(=O)O2)C3(C)C)no1` (stereo not given), the inhibition was 1% (inactive).

Consider `CCOc1cc2[nH]c(=O)n(CCCCC(=O)N3CCCCCC3)c(=O)c2cc1OCC`, for which the inhibition was 2% (inactive). As to `CCN(C(=O)c1ccnc(C(C)(C)C)c1)c1ccccc1`, the inhibition was 0% (inactive). The figure for `CCCCCCNC(=O)c1c(N)n(/N=C/c2ccco2)c2nc3ccccc3nc12` is 5% (inactive); for `O=C(CSCCSCC(=O)c1ccco1)c1ccco1` it is 0% (inactive); for `CCc1c(C)nc2ncnn2c1NCCc1ccc(OC)c(OC)c1` it is 0% (inactive). The figure for `CCc1nnc(NC(=O)NCN2C(=O)C3C4C=CC(C4)C3C2=O)s1` (stereo not given) is 0% (inactive). The value for `CC(=O)Nc1ccc(S(=O)(=O)NCc2cn3c(C)csc3n2)cc1` was 0% (inactive). Regarding `COCc1[nH]nc2c1C(c1cc(OC)c(O)c(OC)c1)C(C#N)=C(N)O2` (stereo not given), the inhibition is 0% (inactive). As for `CCOC(=O)CSc1nc2cccnc2n1-c1ccc(F)cc1`, the inhibition was 2% (inactive). On to `Cc1cccc(Nc2ccccc2C(=O)O)c1C`, for which the inhibition is 4% (inactive).

Consider `COC(=O)C1=C(C)Nc2nnnn2C1c1cccs1` (stereo not given), for which the inhibition is 8% (inactive).

Consider `CC1CCCN(C(=O)C23CCC(C)(C(=O)C2)C3(C)C)C1` (stereo not given), for which the inhibition was 0% (inactive).

As to `Cc1ccc(Cl)cc1NC(=O)CSc1nnc(C)n1-c1ccccc1`, the inhibition is 0% (inactive). Turning to `CCc1cc2c(NCCC(=O)O)ncnc2s1`, the inhibition was 1% (inactive). As for `COc1ccc(N2CCN(C(=O)CSc3ccccc3N)CC2)cc1`, the inhibition was 0% (inactive). Consider `O=C(c1ccc2c(c1)c(=O)oc1ccccc12)N1CCCCC1`, for which the inhibition was 6% (inactive). The value for `CCOC(=O)CC1=C(C(=O)OCC)C(c2ccc(C)o2)C(C#N)=C(N)O1` (stereo not given) was 0% (inactive); that for `Cc1ccc(C)c(N2CCN(C(=O)CCCn3c(=S)[nH]c4cc5c(cc4c3=O)OCO5)CC2)c1` was 0% (inactive). On to `CCn1c(C)nc2cc(C(=O)OCCC(F)(F)F)ccc21`, for which the inhibition was 0% (inactive). The value for `Cc1nc(/N=C(\N)Nc2ccccc2)nc2ccccc12` was 0% (inactive); that for `O=c1cc(-c2ccco2)oc2ccc(Cl)cc12` was 1% (inactive).

As to `CN1CCN(C(=O)CCC(=O)c2ccc(F)cc2)CC1`, the inhibition was 9% (inactive). The figure for `COc1ccc(OC)c(NC(=O)CSc2nc3ccccc3c(=O)n2CCNC(C)=O)c1` is 0% (inactive); for `O=c1c2[nH]c3cccc(Cl)c3c2ncn1CCN1CCCCC1` it is 6% (inactive). Take `O=C(CN1C(=O)c2cccc3cccc1c23)N1CCN(c2ccccc2)CC1`: the inhibition is 0% (inactive). The value for `COCCNC(=O)Cn1nc(C(F)(F)F)c(Br)c1C` was 0% (inactive); that for `Cc1nc2c(-c3ccccc3)c(C)[nH]n2c(=O)c1Cl` was 0% (inactive).

One may read the inhibition as the change of the read-out against control, counted positive when it falls.

These data come from PubChem BioAssay.
